In PubChem BioAssay (NCI):
The panel holds about 83,000 compounds, 20% with a hit somewhere; the sample as a whole holds those more often.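 Percent growth is the endpoint: 0 to 100 indicates growth inhibition (40 means 60% inhibition), 0 means no net growth, and negative values indicate cell death.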 The source made the active and inactive calls. The calls were made as follows: active = growth percent below 10; inactive = the rest.

Legend:
Experiment in all cases: NCI-60 one-dose screen, 48 h (100 = growth as untreated, 0 = no growth, -100 = all killed)
Conditions in all cases: 10 µM unless noted
HCT-15 colon = system: HCT-15 colon
HT29 colon = system: HT29 colon
SNB-75 CNS = system: SNB-75 CNS
SNB-19 CNS = system: SNB-19 CNS
U251 CNS = system: U251 CNS
PC-3 prostate = system: PC-3 prostate
SK-MEL-5 melanoma = system: SK-MEL-5 melanoma
UACC-62 melanoma = system: UACC-62 melanoma
LOX IMVI melanoma = system: LOX IMVI melanoma
SK-MEL-28 melanoma = system: SK-MEL-28 melanoma

Measured: growth

COc1ccc(/C=C/C(=O)c2cc3c(N)c(C(=O)Nc4cccc5ccccc45)sc3nc2C)cc1
inactive: HCT-15 colon 44.1% | HT29 colon 70.2% | SNB-75 CNS 53.6% | SNB-19 CNS 56.3% | U251 CNS 45.3% | PC-3 prostate 75.6% | SK-MEL-5 melanoma 68.9% | UACC-62 melanoma 21.3% | LOX IMVI melanoma 60.1% | SK-MEL-28 melanoma 64.9%

CCOC(=O)c1c2c(n3cccc(F)c13)C(=O)c1ncccc1C2=O
inactive: HCT-15 colon 12.7% | SNB-75 CNS 28.7% | SNB-19 CNS 11.3% | PC-3 prostate 13.7% | SK-MEL-28 melanoma 37.4%
active: HT29 colon 8.73% | U251 CNS -35.5% | SK-MEL-5 melanoma -23% | UACC-62 melanoma -33.4% | LOX IMVI melanoma -20.9%

COc1ccc(OC)c(/C=N/Nc2ncnc3c2c(C)nn3C)c1
inactive: HCT-15 colon 100% | HT29 colon 88.3% | SNB-75 CNS 104% | SNB-19 CNS 98.3% | U251 CNS 96.6% | PC-3 prostate 99.6% | SK-MEL-5 melanoma 98% | UACC-62 melanoma 93.5% | LOX IMVI melanoma 99.5% | SK-MEL-28 melanoma 98.8%

COc1ccc(C(=O)Nc2cccc(-c3cc(=O)c4c(OC)c(OC)c(OC)cc4o3)c2)cc1
inactive: HCT-15 colon 45.2% | HT29 colon 46.7% | SNB-75 CNS 67.6% | SNB-19 CNS 64.6% | U251 CNS 72.3% | PC-3 prostate 31.9% | SK-MEL-5 melanoma 50.2% | UACC-62 melanoma 55.4% | LOX IMVI melanoma 41.9% | SK-MEL-28 melanoma 69%

COC(=O)[C@]12CCC(C)(C)C[C@H]1[C@H]1/C(=N/OCCc3nn[nH]n3)C[C@@H]3[C@@]4(C)CC[C@H](OC(C)=O)C(C)(C)[C@@H]4CC[C@@]3(C)[C@]1(C)CC2
active: SK-MEL-5 melanoma -45%
inactive: HCT-15 colon 33.3% | HT29 colon 43.1% | SNB-75 CNS 43% | SNB-19 CNS 34% | U251 CNS 36.3% | PC-3 prostate 26.7% | UACC-62 melanoma 13.2% | LOX IMVI melanoma 19.8% | SK-MEL-28 melanoma 41.9%

Cc1ccc2c(n1)C(=O)C(Br)=C(C1CCCC1)C2=O
inactive: HCT-15 colon 99.5% | HT29 colon 109% | SNB-75 CNS 99.7% | SNB-19 CNS 98.1% | U251 CNS 97.4% | PC-3 prostate 89.9% | SK-MEL-5 melanoma 97.3% | UACC-62 melanoma 98.5% | LOX IMVI melanoma 91.6% | SK-MEL-28 melanoma 117%

CCN(CC)CCn1c2ccc(OC)cc2c2sc3cc(OC)ccc3c(=O)c21
inactive: SNB-75 CNS 85.9% | SNB-19 CNS 28.9% | U251 CNS 20.5% | PC-3 prostate 25.6% | SK-MEL-5 melanoma 57% | UACC-62 melanoma 47.2% | SK-MEL-28 melanoma 29.7%
active: HCT-15 colon 8.79% | HT29 colon 0.172% | LOX IMVI melanoma -75%

O=C(COc1ccc(-c2nc3cc(Cl)c(Cl)cc3[nH]2)cc1)N=Nc1c(O)[nH]c2ccc(Cl)cc12
inactive: HCT-15 colon 80.3% | HT29 colon 33.4% | SNB-75 CNS 68.5% | SNB-19 CNS 56.7% | U251 CNS 34.2% | PC-3 prostate 61.2% | SK-MEL-5 melanoma 85.6% | UACC-62 melanoma 91.6% | LOX IMVI melanoma 60.8% | SK-MEL-28 melanoma 73.7%

COc1ccc(-c2ccc(=O)oc2-c2cc(OC)c(OC)c(OC)c2)cc1O
inactive: HCT-15 colon 12.1% | SNB-75 CNS 38.8% | SNB-19 CNS 25.3% | U251 CNS 19.8% | PC-3 prostate 36.9% | UACC-62 melanoma 34.7% | LOX IMVI melanoma 17.8% | SK-MEL-28 melanoma 47.4%
active: HT29 colon -24% | SK-MEL-5 melanoma -55.5%

COc1ccccc1NC(=O)N=Nc1c(O)[nH]c2ccccc12
inactive: HCT-15 colon 94.4% | HT29 colon 105% | SNB-75 CNS 82.7% | SNB-19 CNS 89.7% | U251 CNS 97.3% | PC-3 prostate 89.7% | SK-MEL-5 melanoma 94.1% | UACC-62 melanoma 79.2% | LOX IMVI melanoma 98.2% | SK-MEL-28 melanoma 104%

CCOC(=O)n1ccn(C)c1=S
inactive: HCT-15 colon 104% | HT29 colon 96.2% | SNB-75 CNS 104% | SNB-19 CNS 110% | U251 CNS 100% | PC-3 prostate 91% | SK-MEL-5 melanoma 109% | UACC-62 melanoma 108% | LOX IMVI melanoma 105% | SK-MEL-28 melanoma 108%

COC(=O)c1cc(N=C2NC(=O)/C(=C/C=C/c3ccccc3)S2)ccc1O
inactive: HCT-15 colon 25.8% | HT29 colon 10.7% | SNB-75 CNS 12.9% | SNB-19 CNS 30.4% | U251 CNS 22.6% | PC-3 prostate 30% | SK-MEL-5 melanoma 30.1% | UACC-62 melanoma 33.6% | LOX IMVI melanoma 40.1% | SK-MEL-28 melanoma 65.4%

CC1=C([Se]CC(OC(=O)CC[Se]c2ccccc2)C(=O)NC(C)(C)C)C(=O)c2ccccc2C1=O (stereo not given)
active: HCT-15 colon 4.43% | HT29 colon 5.28% | SNB-75 CNS -89.2% | SNB-19 CNS -88.1% | U251 CNS -36% | PC-3 prostate -36% | SK-MEL-5 melanoma -97.4% | UACC-62 melanoma -76.4% | LOX IMVI melanoma -0.738% | SK-MEL-28 melanoma -92.2%

Cc1ccc(-c2nc(N3CCCNCC3)c3oc(-c4ccccc4)nc3n2)cc1
active: HCT-15 colon -85.1% | HT29 colon -82.8% | SNB-75 CNS -67.3% | SNB-19 CNS 8.75% | U251 CNS -85.9% | PC-3 prostate -88.7% | SK-MEL-5 melanoma -93.4% | UACC-62 melanoma -91.8% | LOX IMVI melanoma -91.6% | SK-MEL-28 melanoma -93.4%

Oc1ccc(Cl)cc1/C=N\NC(=S)N/N=C/c1cc(Cl)ccc1O
active: SK-MEL-5 melanoma -32.6% | UACC-62 melanoma 3.04%
inactive: HCT-15 colon 23% | HT29 colon 33.9% | SNB-75 CNS 77.7% | SNB-19 CNS 39.8% | U251 CNS 25.9% | PC-3 prostate 25.8% | LOX IMVI melanoma 15.7% | SK-MEL-28 melanoma 58.4%

CC(C)=CCCC(C)c1ccc(C)c2c1OCN(CCCCCO)C2 (stereo not given)
inactive: HCT-15 colon 94% | HT29 colon 27.2% | SNB-75 CNS 85.6% | SNB-19 CNS 88.8% | U251 CNS 83.8% | PC-3 prostate 66.6% | SK-MEL-5 melanoma 91.7% | UACC-62 melanoma 82.8% | LOX IMVI melanoma 77.6% | SK-MEL-28 melanoma 115%

CN(C)Cc1ccc(O)c(C(=O)O)c1
inactive: HCT-15 colon 107% | HT29 colon 107% | SNB-75 CNS 108% | SNB-19 CNS 109% | U251 CNS 93.3% | PC-3 prostate 105% | SK-MEL-5 melanoma 108% | UACC-62 melanoma 104% | LOX IMVI melanoma 99.4% | SK-MEL-28 melanoma 119%

CC(=O)Oc1ccc(N2C(=O)C(Cl)=C(Nc3cccc(C(F)(F)F)c3)C2=O)cc1
inactive: HCT-15 colon 84% | HT29 colon 104% | SNB-75 CNS 95.1% | SNB-19 CNS 93% | U251 CNS 97.4% | PC-3 prostate 96.3% | SK-MEL-5 melanoma 105% | UACC-62 melanoma 87.8% | LOX IMVI melanoma 88.7% | SK-MEL-28 melanoma 101%

Cc1cc(=O)oc2cc(OCc3nn4c(Nc5nc6ccccc6s5)c(-c5ccccc5)nc4s3)ccc12
inactive: HCT-15 colon 91.3% | HT29 colon 102% | SNB-75 CNS 84.4% | SNB-19 CNS 74.7% | U251 CNS 96.7% | PC-3 prostate 87% | SK-MEL-5 melanoma 99.2% | UACC-62 melanoma 84.4% | LOX IMVI melanoma 95.8% | SK-MEL-28 melanoma 102%

COc1ccc(C(=O)C/C(=C\c2ccc(Cl)cc2)C(=O)NCc2ccccc2)cc1
inactive: HCT-15 colon 47% | HT29 colon 82.1% | SNB-75 CNS 100% | SNB-19 CNS 85.5% | U251 CNS 70.6% | PC-3 prostate 56.4% | SK-MEL-5 melanoma 93.4% | UACC-62 melanoma 67.3% | LOX IMVI melanoma 77.9% | SK-MEL-28 melanoma 91.2%

CC1CCN(CCOc2ccc(CNc3ccc4nc(CCC5CCCCC5)[nH]c4c3)cc2)CC1
inactive: HT29 colon 10% | SNB-75 CNS 59.7% | SNB-19 CNS 62.3% | PC-3 prostate 40.3% | UACC-62 melanoma 56.8%
active: HCT-15 colon -22.5% | U251 CNS -11.2% | SK-MEL-5 melanoma -99% | LOX IMVI melanoma -85.7% | SK-MEL-28 melanoma -80.2%

COc1ccc(/C=N/NC(=O)c2ccc(-n3cc(-c4ccccc4)nn3)cc2)cc1OC
inactive: HCT-15 colon 97.6% | HT29 colon 100% | SNB-75 CNS 94% | SNB-19 CNS 107% | U251 CNS 106% | PC-3 prostate 94% | SK-MEL-5 melanoma 89.2% | UACC-62 melanoma 76.7% | LOX IMVI melanoma 94.5% | SK-MEL-28 melanoma 88.8%

CCNCCNc1cc(C2CCCCC2)c(C#N)c2nc3ccccc3n12
inactive: HCT-15 colon 16.7% | SNB-19 CNS 42.9% | PC-3 prostate 40.2%
active: HT29 colon -50% | SNB-75 CNS -26% | U251 CNS -37.7% | SK-MEL-5 melanoma -55.1% | UACC-62 melanoma -62% | LOX IMVI melanoma -94.8% | SK-MEL-28 melanoma -73.1%

N#Cc1c(-c2ccccc2)cc(-c2ccccc2)n(CCCC(=O)Nc2ccccc2N)c1=O
inactive: HCT-15 colon 28.1% | HT29 colon 49.5% | SNB-19 CNS 62.2% | U251 CNS 56.7% | PC-3 prostate 67.4% | SK-MEL-5 melanoma 48.4% | UACC-62 melanoma 34.2% | LOX IMVI melanoma 48% | SK-MEL-28 melanoma 65.9%
active: SNB-75 CNS -9.01%

c1csc(-c2ccc(CNc3c4ccccc4nc4ccccc34)cc2)c1
active: HCT-15 colon -66.2% | HT29 colon -46.8% | U251 CNS -72.7% | SK-MEL-5 melanoma -90.7% | LOX IMVI melanoma -90.7% | SK-MEL-28 melanoma -86%
inactive: SNB-75 CNS 36.1% | SNB-19 CNS 46.2% | PC-3 prostate 24% | UACC-62 melanoma 64.5%

COc1cc(C2c3cc(OC(C)=O)c(OC)cc3CC3C(=O)OCC32)ccc1OC(C)=O (stereo not given)
inactive: HCT-15 colon 104% | HT29 colon 97.6% | SNB-75 CNS 94.5% | SNB-19 CNS 116% | U251 CNS 92.6% | PC-3 prostate 68.3% | SK-MEL-5 melanoma 109% | UACC-62 melanoma 103% | LOX IMVI melanoma 103% | SK-MEL-28 melanoma 122%

Cc1csc(Nc2nc(-c3ccccn3)nc(C(Cl)(Cl)Cl)n2)n1
inactive: HCT-15 colon 57.2% | HT29 colon 68% | SNB-75 CNS 90.1% | SNB-19 CNS 80.9% | U251 CNS 62.2% | PC-3 prostate 91.1% | SK-MEL-5 melanoma 86.2% | UACC-62 melanoma 84.3% | LOX IMVI melanoma 49.4% | SK-MEL-28 melanoma 87.6%
